This is a sample that favours compounds with a hit; in the whole collection about 0.45% have one here.
EPAC1 antag = blocks human EPAC1 exchange factor; Potency, µM (doses to about 115 µM), for the others: at the highest dose activity change, negative = inhibition, usual class: inhibitors; AID 720709; EPAC1 GEF assay, Rap1b-BODIPY-GDP exchange fluorescence; 0.14% of 360,000 active; O95398;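 further: plate controls were vehicle for no effect and positive control for full effect; nearly all actives have a fitted effect of over 50% in size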
EPAC2 antag = EPAC2 (human) antagonism | Q8WZA2 | EPAC2 GEF exchange of Rap1B-BODIPY-GDP, fluorescence | Potency, µM (highest dose often 114 µM), for inactives: top-dose activity, negative = inhibition, actives largely listed as inhibitors | 0.18% of 360,000 active | AID 720708; further: on the % scale 0 is the no-effect control and ±100 the full control effect; nearly all actives have a fitted effect of over 45% in size
USP1-UAF1 inh = USP1/UAF1 (human) deubiquitinase inhibition; recombinant USP1/UAF1, Ub-Rhodamine cleavage fluorescence; Potency, µM (highest dose often 57.1 µM), for inactives: at the highest dose activity change, negative = inhibition, hits mostly inhibitors; 0.23% of 390,000 active; O94782; further: on the % scale 0 is the no-effect control and ±100 the full control effect; nearly all actives have a fitted effect of over 60% in size
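In this screen, compounds sit with the deubiquitinase complex (1nM) for 15 min at room temperature before Ub-Rho is added at 150nM final. Fluorescence rise is then followed for 6 reads every 60 seconds.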
EPAC2 agonist = EPAC2 (human) agonism | Q8WZA2 | EPAC2 activation, biochemical qHTS; response scale: 100% = 6.5 mM cAMP response | Potency, µM (highest dose often 154 µM), for inactives: at the top dose activation, hits mostly activators | 0.079% of 360,000 active; further: nearly all actives have a fitted effect of over 50% in size
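qHTS, titration series. 100 nM EPAC2 / 250 nM Rap1B-BODIPY-GDP / 50 uM GDP; RT; ex 480/em 540 nm, 5-min reads to 30 min. Norm. to 6.5 mM cAMP = activation.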
EPAC1 ag = EPAC1 (human) agonism; O95398; EPAC1 agonist qHTS, biochemical assay; response scale: 100% = response to 6.5 mM cAMP; Potency, µM (series often up to 154 µM), inactives show at the top dose activation, usual class: activators; 0.073% of 360,000 active; further: nearly all actives have a fitted effect of over 60% in size
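Multi-concentration qHTS readout: loss of Rap1B-bound BODIPY-GDP fluorescence driven by 100 nM EPAC1 with excess GDP (50 uM), monitored kinetically at room temperature; agonist response expressed relative to 6.5 mM cAMP.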
* marks the source's active call; other numbers are inactive results; i = inactive; ? = inconclusive; . = no result shown; + = active, no number. The call rests on the fitted dose curve; in most records, active means well fitted curve in the direction sought with a large enough effect; inconclusive means small, poorly fitted or top-dose-only effect, or another doubt; inactive means no such curve, though single readings can be large; an effect the other way counts as inactive or inconclusive. Potency means the concentration at half of the fitted maximal effect.

SMILES | EPAC1 antag | EPAC2 antag | USP1-UAF1 inh | EPAC2 agonist | EPAC1 ag
O=C(c1ccccc1)c1cccc2ccccc12 | -14% | 13µM* | -12% | 11% | 14%
Cc1cccc(Cn2c(=O)oc3ccc(C)cc32)c1 | -3% | 79µM* | -21% | -3% | -4%
CCOc1ccc(NC(=O)Nc2ccc3nsnc3c2)cc1 | -6% | -6% | -4% | 4% | 8%
CCNC(=S)Nc1ccc(N2CCCCC2)cc1 | 7% | 4% | -9% | 4% | 7%
Cc1ccccc1Cn1cc(CCC(=O)NCc2cccc(Br)c2)c2ccccc21 | . | . | -3% | . | .
CCOCCCNC(=O)C(c1ccc(Cl)cc1)N(Cc1ccc2c(c1)OCO2)C(=O)c1ccccc1O (configuration not stated) | . | . | -21% | . | .
COc1cccc(C(=O)NNC(=S)NC2CCCCC2)c1 | 50µM* | 9% | -9% | -1% | i
COc1ccc(OC)c(/C=C/c2nc3ccccc3[nH]c2=O)c1 | 68% | 58% | 180% | ? | 89µM*
O=C(c1ccc(Cl)cc1)C1C2C(=O)N(c3ccccc3)C(=O)C2C2CCCN21 (configuration not stated) | -4% | 8% | -7% | 1% | 2%
CCCCOc1ccc(S(=O)(=O)Nc2cccc(-c3ccc(N4CCOCC4)nn3)c2)cc1 | . | . | -21% | . | .
O=C(CSc1nc2c(c(=O)[nH]1)CN(Cc1ccc3c(c1)OCO3)CC2)Nc1ccc(F)c(F)c1 | . | . | -35% | . | .
O=C(C1CCCCC1)N(Cc1cccnc1)c1nc2ccc(Cl)cc2s1 | . | . | -14% | . | .
CN(C(=O)c1cc2c(=O)oc3ccccc3c2s1)c1ccc(F)cc1 | . | . | -5% | . | .
O=[N+]([O-])c1ccccc1S(=O)(=O)c1ccccc1 | 7% | -18% | -4% | 8% | 0%
Cc1occc1C(=O)N=Nc1c(O)n(C)c2ccccc12 | -7% | 14% | -8% | -7% | -6%
CCCC[C@@]1(C2CCCC2)Cc2cc(OCC(=O)O)c(Cl)c(Cl)c2C1=O | -20% | 45µM* | -28% | -3% | -11%
COc1ccc(S(=O)(=O)N2CCCCC2)cc1NC(=O)c1c(F)cccc1Cl | 56µM* | -14% | 0% | 2% | 2%
CC1CCc2cccc3c2N1c1cc(C#N)c(C#N)cc1O3 (configuration not stated) | 22% | 3% | 28µM* | 24% | 1%
CCOc1ccc(NC(=S)Nc2ccc3nsnc3c2)cc1 | -8% | 3% | 28µM* | 12% | 9%
Cc1ccc2[nH]c3c(=O)n(CC(=O)N4CCCC(C)C4)ncc3c2c1 (configuration not stated) | . | . | -21% | . | .
COc1cccc(CNC(=O)CCc2c(C)c3cc4c(C)coc4cc3oc2=O)c1 | . | . | -13% | . | .
COc1cccc2c1C(=O)c1c(O)c3c(c(O)c1C2=O)C[C@@](O)(C(=O)CO)C[C@@H]3O[C@H]1C[C@H](N)[C@@H](O)[C@H](C)O1 | 23% | 10% | 28µM* | -1% | -7%
COc1ccccc1Oc1ncnc2c1oc1ccccc12 | -19% | 79µM* | -5% | 12% | 16%
O=C(N/N=C/c1ccc(O)c(Br)c1)c1cc2c(ccc3ccccc32)o1 | 1% | -5% | -5% | 6% | 5%
COc1ccc(N2CCN(C(=O)c3cc(-c4cc(OC)ccc4OC)nc4ccccc34)CC2)cc1 | 1% | 4% | ? | 7% | -4%
SMILES | EPAC1 antag | EPAC2 antag | USP1-UAF1 inh | EPAC2 agonist | EPAC1 ag
CC1CCC2=NN(C(=O)c3ccco3)C(O)(C(F)(F)F)C2C1 (configuration not stated) | -10% | 50µM* | -1% | -3% | -4%
O=C1C=C(O)c2[nH]c(=O)ccc2C1=O | -24% | -18% | 25µM* | -1% | -3%
Cc1cc(C)cc(N2C(=O)CSC23C(=O)N(CC(=O)NCCc2ccccc2)c2ccccc23)c1 (configuration not stated) | . | . | -26% | . | .
COc1cccc(NC(=O)c2csc3c2CCCC3)c1 | 155% | -9% | -7% | 13% | 100µM*
Cc1ccc(CCNC(=O)c2ccc3c(c2)N(Cc2ccccc2F)C(=O)c2ccccc2S3=O)cc1 (configuration not stated) | . | . | -35% | . | .
CC1(C)CC[C@]2(C(=O)O)CC[C@]3(C)C(=CC[C@@H]4[C@@]5(C)CC[C@H](O[C@@H]6O[C@H](C(=O)O)[C@@H](O)[C@H](O[C@@H]7OC[C@H](O)[C@H](O)[C@H]7O)[C@H]6O)C(C)(C)[C@@H]5CC[C@]43C)[C@@H]2C1 | 50µM* | 6% | -30% | -8% | -25%
C=C(C)CSc1nc2sc3c(c2c(=O)n1-c1ccccc1)CC(C(C)C)OC3 (configuration not stated) | . | . | -28% | . | .
N#Cc1cc(C(=O)c2ccccc2O)cn(-c2nccs2)c1=O | 62% | 77% | 28µM* | 100µM* | 89µM*
CC1=CC(C)(C)N(C(=O)CCl)c2cc(C)ccc21 | -9% | 50µM* | -23% | 6% | -5%
CC1(C(=O)NS(=O)(=O)c2ccc3c(c2)CCO3)CCN1C(=O)C1(c2ccc(Cl)cc2)CCC1 (configuration not stated) | 50µM* | ? | . | 8% | -5%
CCN(CC)c1ccc2cc(-c3nc4ccccc4[nH]3)c(=O)oc2c1 | 53% | 229% | -20% | 7% | ?
O=C(O)c1cccc2cccc(-c3c4ccc(=O)c(O)c-4oc4c(O)c(O)ccc34)c12 | 32µM* | -28% | ? | -4% | 12%
CCc1ccc(NC(=O)c2cccc(N3CCCS3(=O)=O)c2)cc1 | . | . | -10% | . | .
Nc1nc(O)c(N=Nc2ccc(S(N)(=O)=O)cc2)c(=O)[nH]1 | -5% | 8% | -20% | 4% | 1%
C(=Cc1c[nH]c2ccccc12)c1nccc2ccccc12 | 2% | 10% | ? | 19% | -1%
CC(C)CC(=NNC(=O)c1ccncc1)c1cc(Cl)ccc1O | -1% | 2% | 28µM* | ? | 100µM*
Cc1cccc(C)c1-n1cccc1/C=C1\SC(=S)N(c2cccc(C(=O)O)c2)C1=O | 50µM* | ? | ? | -4% | 1%
NC(=O)c1ccc(N=C2C(=O)Nc3ccc([N+](=O)[O-])cc32)cc1 | ? | ? | 14µM* | 5% | 3%

Assay outcomes (PubChem)
